About 83,000 compounds went through this panel and 20% of them were active in at least one assay; those are over-represented in the sample as a whole.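 For each line, cells grew in 96-well plates with the test compound present at a single concentration for 48 hours.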 Active and inactive are the calls of the source. The calls were made as follows: active = growth percent below 10; inactive = the rest.
These compounds were tested on CCRF-CEM leukemia (assay: NCI-60 one-dose screen, 48 h (100 = growth as untreated, 0 = no growth, -100 = all killed)). Conditions: 10 µM unless noted.

SMILES	growth
NC(=O)CNc1ccc([As]=[As]c2ccc(NCC(N)=O)cc2)cc1 (configuration not stated)	10.9% (inactive)
C/C(=C\c1ccn(-c2ccc(N)cc2)n1)[C@@H]1C[C@@H]2O[C@]2(C)CCC[C@H](C)[C@H](O)[C@@H](C)C(=O)C(C)(C)[C@@H](O)CC(=O)O1	16.8% (inactive)
CC1(C)N=C(N)N=C(N)N1c1ccc(OCCCNC(=O)Nc2ccc(S(=O)(=O)F)cc2)c(Cl)c1	24.2% (inactive)
c1ccc(COc2ccc3[nH]cc(CCN(Cc4ccccc4)Cc4ccccc4)c3c2)cc1	73.8% (inactive)
O=[As](O)(O)c1ccccc1[As](=O)(O)O	110% (inactive)
C1CCC([PH+](C2CCCCC2)C2CCCCC2[PH+](C2CCCCC2)C2CCCCC2)CC1.[Au].[CH-]1CCCCC1CC1CCCC[N-]1 (configuration not stated)	-12.5% (active)
CCCC(=O)O[C@@H]1C[C@H]2C[C@@H](O[C@@H]3O[C@@H](C)[C@@H](O)[C@@H](O)[C@H]3OC)C[C@@H](C[C@@H](C)/C=C/C=C\C[C@@H]3O[C@@H](C[C@@H]3C)[C@@H](O)C[C@H]3C[C@@]1(O)C(=O)O3)O2	50.9% (inactive)
CC[S][Hg][Cl]	93.4% (inactive)
COc1cccc2c1c(C(=O)c1ccco1)cn2Cc1ccc(F)cc1	177% (inactive)
CC(=O)c1ccc(C(=O)NCC2CCC3(CC2)OOC2(CCCCC2)OO3)cc1	31.9% (inactive)
O=C(N/N=C/c1ccc(N(CCCl)CCCl)cc1)c1cccc2ccccc12	56.6% (inactive)
O=C(CCCCCNC1=CC(=O)c2ccccc2C1=O)NCCC[Te]c1ccccc1	-15.3% (active)
N#CC1(c2ccccc2)CCN(Cc2ccccc2)CC1	86.3% (inactive)
O=P1(NCCCl)OCCCN1CCCl (configuration not stated)	99.1% (inactive)
O=C(CC1(O)C(=O)Nc2ccc(Br)cc21)c1ccc(C(=O)NCC2CCC3(CC2)OOC2(CCCCC2)OO3)cc1 (configuration not stated)	-34.4% (active)
Cc1ccc(Nc2nc3c(s2)C2=CC[C@@H]4[C@H](CC[C@]5(C)C(=O)CC[C@@H]45)[C@@]2(C)CC3)cc1	7.68% (active)
C=C1C[C@](OC)([C@H](O)C(=O)N[C@@H](OC)[C@@H]2C[C@@H](O)C(C)(C)[C@@H](C[C@@H](COC)OC)O2)O[C@H](C)[C@@H]1C	-24.3% (active)
O=C1C2C(C(=O)[N]1[Hg][c]1cccs1)C1(Cl)C(Cl)=C(Cl)C2(Cl)C1(Cl)Cl (configuration not stated)	-14.1% (active)
COc1ccc(/C=C\c2cc(OC)c(OC)c(OC)c2)cc1NC(=O)/C=C/c1ccc(OC)c(OC)c1	12.1% (inactive)

SMILES	growth
O=C(O)c1c(Cl)n(Cc2ccc(O)cc2)c2ccc(O)cc12	81.6% (inactive)
CC(=O)OCc1cc[c]([Hg][Cl])o1	-20% (active)
COC(=O)[C@@H](C)C[C@H](Cc1ccccc1)NC(=O)c1csc([C@@H](C[C@H](C(C)C)N(C)C(=O)[C@@H](NC(=O)CN(C)C)C2CC2)OC(C)=O)n1	10.3% (inactive)
CC(=O)Nc1nc2c(s1)CC[C@@]1(C)C2=CC[C@H]2[C@@H]3CC[C@H](O)[C@@]3(C)CC[C@@H]21	38.8% (inactive)
COc1ccc(/C(C)=C(\c2ccc(OCCN3CCOCC3)cc2)c2ccc(OC(=O)Cc3ccccc3)cc2)cc1	98.3% (inactive)
O=C(O)C(O)C(O)C1[O][Sb]([c]2ccc([N+](=O)[O-])cc2)[O]C1CO (configuration not stated)	98.5% (inactive)
Fc1c[c-]c(-c2ccccn2)c(F)c1.[CH3-].[Pt+2].c1ccc([PH+](c2ccccc2)c2ccccn2)cc1	9.35% (active)
CCCCCCCCOC(=O)CCN1CC1	110% (inactive)
O=C1N[C@@H]2[C@@H](O)[C@@H](O)[C@H](O)C[C@H]2c2cc3c(c(O)c21)OCO3	2.84% (active)
O=P(Oc1ccc(Cl)cc1)(N1CC1)N1CC1	82.5% (inactive)
O=C1CC2(CC3(Cl)C(Cl)=C(Cl)C2(Cl)C3(Cl)Cl)C(=O)O1 (configuration not stated)	114% (inactive)
COc1ccc(/C=C/c2cc(OC)c(OC)c(OC)c2)cc1NC(=O)/C=C/c1ccc(F)cc1	11% (inactive)
Nc1cc2nc3ccccc3nc2cc1N	94% (inactive)
CN[C@@]1(c2ccccc2Cl)CCCC[C@@H]1NCC1CCCO1 (some centres not stated)	99.8% (inactive)
COc1cc2c(cc1OCCCn1c(-c3ccccn3)nc3ccccc31)N=C[C@@H]1CCCN1C2=O	5.34% (active)
O=C(CC1(O)C(=O)Nc2ccc(Cl)cc21)c1ccc(C(=O)NCC2CCC3(CC2)OOC2(CCCCC2)OO3)cc1 (configuration not stated)	-41.3% (active)
CNC12C3C4C1C1C2C3C41C(=O)N[C@H](C(=O)N(C)[C@H](C[C@@H](OC(C)=O)c1nc(C(=O)N[C@@H](Cc2ccccc2)C[C@H](C)C(=O)OC)cs1)C(C)C)C1CC1 (some centres not stated)	-1.11% (active)
c1cc2c(c3c1CCNC3)OCO2	124% (inactive)

From PubChem BioAssay (NCI)
